Test results published in the supplement of paper PMC6555819.

Tests used:
Experiment in all cases: PBM binding z-score (relative to random genomic background probes); higher = stronger binding; sequences stand for … in GC…GCGATTGACAGCGTAGAATGAAGG
[1] = system: FXR:RXRa (NR concentration 270 nM, RXRa partner concentration 90 nM)
Method in brief: (§1)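 Ligand-free nuclear receptor dimers were applied to custom Agilent 4×180K protein-binding microarrays whose double-stranded probes carried direct-repeat seeds, single-nucleotide variants, half-site ablations and random human genomic background sequences in 34-nt variable regions. Incubation lasted 1 h. Binding z-scores were computed against the random background probes from regression-normalized fluorescence.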

[2] = system: LXRa:RXRa (NR concentration 270 nM, RXRa partner concentration 90 nM)
Method in brief: as §1

[3] = system: LXRa homodimer (NR concentration 270 nM)
Method in brief: as §1

[4] = system: LXRb:RXRa (NR concentration 270 nM, RXRa partner concentration 90 nM)
Method in brief: as §1

[5] = system: LXRb homodimer (NR concentration 270 nM)
Method in brief: as §1

[6] = system: PPARa:RXRa (NR concentration 270 nM, RXRa partner concentration 90 nM)
Method in brief: as §1

[7] = system: PPARg:RXRa (NR concentration 180 nM, RXRa partner concentration 90 nM)
Method in brief: as §1

[8] = system: PPARg:RXRa 270nM:90nM, anti-RXR (NR concentration 270 nM, RXRa partner concentration 90 nM)
Method in brief: as §1

[9] = system: PPARg:RXRa 30nM:10nM, anti-RXR (NR concentration 30 nM, RXRa partner concentration 10 nM)
Method in brief: as §1

[10] = system: PPARg:RXRa 90nM:30nM, anti-RXR (NR concentration 90 nM, RXRa partner concentration 30 nM)
Method in brief: as §1

[11] = system: PPARg:RXRa DBDmut IVT, anti-RXR (DBD mutation: RXRa K156A/R161A, NR concentration 270 nM, RXRa partner concentration 90 nM)
Method in brief: as §1

[12] = system: PPARg:RXRa IVT, anti-PPARg (NR concentration 270 nM, RXRa partner concentration 90 nM)
Method in brief: as §1

[13] = system: PPARg DBDmut:RXRa IVT, anti-PPARg (DBD mutation: PPARg1 K132A/R137A, NR concentration 270 nM, RXRa partner concentration 90 nM)
Method in brief: as §1

[14] = system: PPARg DBDmut IVT, anti-PPARg (DBD mutation: PPARg1 K132A/R137A, NR concentration 270 nM)
Method in brief: as §1

[15] = system: PPARg homodimer (NR concentration 180 nM)
Method in brief: as §1

[16] = system: PXR:RXRa (NR concentration 270 nM, RXRa partner concentration 90 nM)
Method in brief: as §1

[17] = system: PXR homodimer (NR concentration 270 nM)
Method in brief: as §1

[18] = system: RARa:RXR (NR concentration 270 nM, RXRa partner concentration 90 nM)
Method in brief: as §1

[19] = system: RARa homodimer (NR concentration 270 nM)
Method in brief: as §1

[20] = system: RARb:RXRa (NR concentration 270 nM, RXRa partner concentration 90 nM)
Method in brief: as §1

Sequence	PBM binding z-score [1]	PBM binding z-score [2]	PBM binding z-score [3]	PBM binding z-score [4]	PBM binding z-score [5]	PBM binding z-score [6]	PBM binding z-score [7]	PBM binding z-score [8]	PBM binding z-score [9]	PBM binding z-score [10]	PBM binding z-score [11]	PBM binding z-score [12]	PBM binding z-score [13]	PBM binding z-score [14]	PBM binding z-score [15]	PBM binding z-score [16]	PBM binding z-score [17]	PBM binding z-score [18]	PBM binding z-score [19]	PBM binding z-score [20]
GCTGCTAGGTCAACTGATGCTCAGCTAAAGCTCG	4.03	2.63	-0.106	1.88	-0.349	3.79	2.66	3.35	0.299	2.26	4.93	3.92	-0.517	-0.991	1.02	1.26	-0.735	2.18	-0.0559	4.27
ACTAGCAGGCTAAGGGTCACTCAAGATTAGTCCG	2.37	2.99	-0.0624	2.72	-0.651	4.35	6.55	6.82	6.03	7.57	0.414	3.12	0.0604	-0.126	1.94	3.45	-0.319	4.56	0.291	3.47
ATATGTAGGTTAGCAGGGGTCATTCAGACTAGGC	5.14	5.99	4.53	5.37	1.78	5.56	6.6	5.97	3.32	5.33	6.72	6.32	3.05	2.47	4.78	6.38	2.6	6.55	2.44	3.5
CCTACTGGGGCAAAGGTTACCATACTCAGTACGA	1.74	1.84	0.187	2.41	-0.355	6.15	12.1	10	12.4	12.2	5.92	7.16	3.64	1.43	4.58	2.6	-0.144	4.19	-0.0268	2.6
CTGCCAAGGTGAACAAGGTCGTTGATTACTATTC	0.873	0.86	-0.343	1.15	-0.569	2.25	0.839	1.1	-0.107	0.638	2.22	2.18	-0.417	-1	0.571	2.35	1.73	1.9	-0.469	2.08
GCATATAGATAATACAAGGTGAAAGTCCGATTGT	0.079	0.0374	0.245	0.117	-0.118	0.578	1.21	0.513	0.278	0.522	0.0768	0.523	1.29	0.755	0.731	0.197	0.246	0.795	0.194	0.165
ATATGTAGGTTATCGGGTCATTGAGTTTGCGCAT	3.15	3.21	1.69	2.94	1.33	4.75	7.4	6.33	3.44	5.94	7.71	7.5	3.11	1.9	2.89	4.55	10.5	3.82	1.41	2.86
GGAATGAGGGCAAGTTGATAGCAGAGTTTGATGG	1.28	0.752	-0.149	0.54	0.0849	2.08	1.6	1.56	0.431	0.993	4.98	3.82	1.16	-0.0155	1.37	1.05	1.87	0.695	0.0185	2.64
GGAATGAGGGCATTCGAGTTGATAGCATGGCGAT	1.71	2.3	-0.453	0.478	-0.43	2.13	1.46	1.52	0.439	1.05	4.4	3.1	1.13	-0.209	0.811	4.13	1.54	1.44	-0.137	1.72
TCTATTAGTTGATTTGGGCAACCGAAACAGCGGA	0.267	0.602	0.223	0.863	1.2	0.657	-0.145	1.83	3.74	3.01	2.03	0.616	1.09	1.16	0.506	0.543	0.421	0.432	0.567	0.368
ATATGTAGGTTAGCTGGTGTCATTCAGACTAGGC	0.789	1.83	-0.106	0.765	0.392	2.74	3.47	2.8	0.962	2.2	6.77	6.16	2.14	1.6	1.06	1.65	0.392	1.44	0.23	0.987
TCTGCTAGGTCAAAGATGGTCAGCTAATCTGCTA	3.55	3.06	0.0702	2.07	0.0441	3.73	3.32	4.37	2.61	3.76	4.67	3.96	0.246	0.394	0.4	1.59	-0.802	2.44	-0.95	3.83
GCTCAGAGGACAAGGTCAGAGCTTTGTCCGTAGA	1.98	1.73	-0.421	1.27	-0.977	2.37	0.282	0.936	-0.588	0.0916	0.92	0.924	-1.05	-1.28	0.348	1.74	-0.21	2.17	-0.133	3.78
AGAACGAGGTTAAGATCAGGGAAACAGAATACAT	2.1	2.05	0.0843	2.09	0.134	3.4	1.98	1.92	0.64	1.61	1.95	2.16	1.47	0.398	0.757	1.27	0.776	1.89	0.576	1.91
TCATATAGGTAATACAGGTGCAAGTCGGCATCTA	0.658	1.85	0.544	0.742	0.358	1.45	1.07	2.35	3.75	3.08	3.87	2.67	1.02	0.643	0.337	1.07	0.613	0.828	1.43	0.563
ACTCCGAGGACAAAGGTCAGAGCTACGCCAGTGA	4.86	4.4	1.86	3.99	0.764	4.91	8.48	7.6	6.18	8.09	1.44	4.05	0.71	-0.0719	6.93	4.53	0.63	5.82	2.61	4.58
CGTCCAAGGCCAAGGTCAGTGAAAGAGACTCGAA	1.58	1.15	-0.343	1.21	-0.878	2.04	0.804	0.725	-0.305	0.665	0.486	0.991	-1.04	-1.54	1.05	1.53	0.261	2.04	0.342	3.58
ACTATTAGTTGACTTAGGGCAACCGGTACGACGC	0.0418	0.216	0.333	0.0684	0.939	0.187	0.638	0.108	0.302	0.142	0.0602	0.506	0.963	0.218	0.403	0.35	0.564	0.898	0.577	1.14
ACAATGAGGTTACCAAAGATCAGGGAAACGCTTG	1.97	6.4	0.286	3.25	0.572	3.26	2.36	2.11	0.698	1.61	2.64	2.42	0.961	1.48	0.966	1.52	0.0541	2.2	0.0916	2.32
TCTTGTAGATCAAACAGGTTAAGAAAGCCTGAGT	0.553	0.608	0.121	0.509	-0.073	1.1	-0.134	1.44	2.65	2.3	1.7	0.783	1.28	0.534	-0.369	0.754	0.338	0.849	0.0835	0.288
CGAACTAGGTCATTCACAGGACAGTGAATAGTAA	4.72	3.19	0.593	2.48	0.493	4.67	7.34	6.26	3.72	5.9	8.25	8.21	1.5	0.729	1.48	1.77	0.314	2.2	0.779	3.72
CCGAGTAGGTTATGGGGGATTCAGGCAACGGTGA	1.01	1.49	0.84	3.36	6.87	2.55	2.34	4.36	1.98	3.77	4.03	3.95	3.42	4.43	2.01	1.17	1.05	1.26	1.69	1.33
GCTAGGAGGACAAGGTCAGAGCTTTGTCCGTAGA	1.46	1.37	-0.572	0.865	-0.916	2.36	0.985	1.44	-0.224	0.93	1.13	1.17	-0.92	-1.52	0.32	1.57	-0.305	1.89	-1.07	3.41
AATACAGGGTCATCGGAGGCCAGAGTACGCACAG	7.32	6.52	2.37	4.98	1.28	6.1	6.72	6.12	2.64	4.8	2.24	4.03	1.88	1.83	2.39	5.97	0.898	4.9	1.32	4.47
TCTCGGAGGACACGTAGGTCAGAGCTTTCCAGAG	0.6	0.395	-0.0787	0.22	-0.976	1.09	0.109	1.13	2.08	1.61	1.13	0.761	-0.418	-1.11	0.0512	0.765	-0.00599	0.992	-0.463	2.54
CGTCCTAGGTCAGCAGGTCAGTGAAAGCGACGTG	2.92	2.04	0.0283	1.6	-0.603	3.23	2.32	3.21	0.151	1.87	3.21	3.44	-0.463	-0.745	1.79	1.75	-0.5	2.64	-0.501	4.39
GATACAGGCTCAAGGCCAGAGTACGCGTATTGAT	-0.696	-0.88	-0.571	-1.04	-0.938	-0.602	0.777	0.34	-0.217	-0.0733	-0.731	-0.511	-0.646	-1.16	-1.02	-0.534	0.0448	-0.806	-0.764	-0.0838
CCTACTGGGCCATTCAGAGGTCATTGCTCATATG	2.76	4.37	6.67	3.6	0.398	3.57	1.99	2.92	0.777	2.16	4.61	4.29	-0.1	-0.505	1.87	4.7	2.5	4.24	0.689	3.01
